Results from ChEMBL document CHEMBL3988442, “University of Dundee, Small-Polar-MMV Screening Library” (2021).
Among all 48,000 compounds or so, about 13,000 (27%) showed an effect of 50% or more. This is one part of the list.

Each compound was assayed on Wolbachia pipientis (assay: Anti-Wolbachia Cell-Based Screen). Settings: 5 µM.
Format: functional
Parameters: scale not given: in the data most compounds retested in dose-response had high values

Compound | Percent Effect [%]
CC(O)C1CCN(C(=O)Nc2nc(-c3ccccc3)ns2)CC1 (configuration not stated) | -6.98
CC(C)SCc1cccc(NC2CCN(C)C2=O)c1 (configuration not stated) | -2.094
OC[C@@H]1CCCN1Cc1cn(C2CCN(C3CCCC3)CC2)nn1 | -5.2
Cc1nn(C)c2c(=O)n(CC(=O)NC3CCCCC3)ccc12 | 138.3
Cc1nc2c(c(NCc3nc4ccccc4s3)n1)CCNCC2 | 4.643
O=C(Nc1ccccc1-c1ccccc1)N1C[C@@H]2CNC[C@]2(C(=O)O)C1 | -1.582
COCCn1cc(C(=O)N2CCCC2c2ccncc2)c2ccccc21 (configuration not stated) | 12.21
NC(=O)C1CCN(C(=O)C2SCCc3sccc32)CC1 (configuration not stated) | -9.27
COc1c(C)cnc(CNC(=O)c2cc(C)nc3c2c(C)nn3C)c1C | -8.384
COc1cc2cc3c(nc2cc1OC)OCCN(Cc1ccco1)C3 | 100
COC(=O)c1ccc(CNCc2cn(C)nc2C)cc1 | 100.4
CC(OCC1CC1)C(=O)N1CCCN(Cc2nccn2C)CC1 (configuration not stated) | 15.71
CC(C)N(C)Cc1nnc2n1CCCN(c1ncccn1)C2.O=C(O)C(F)(F)F | 99.37
CCCOC(=O)NCCC1CN(c2cnn(C)c(=O)c2)CCO1 (configuration not stated) | 96.42
CCN(CCn1cccn1)Cc1nc(-c2ccoc2)oc1C | -32.03
O=C(c1ccncc1F)N1CCN(CC2CC2)c2ncccc2C1 | 10.49
COCCO[C@@H]1CCN(Cc2csc(C)n2)[C@H]1Cc1ccccc1.O=C(O)C(F)(F)F | -4.722
Cn1ccnc1CCNC(=O)NCCC1CCCCO1 (configuration not stated) | -7.857
O=C(c1cnccn1)N1CCCC(Cc2cccc3ncccc23)C1 (configuration not stated) | 146.1
COc1cc(N2CCC3(CCN(Cc4csc(C)n4)C3)CC2)ncn1.O=C(O)C(F)(F)F | 133.8
CNC(=O)C1CCCCN1C(=O)c1csc(-c2ccc(C)o2)n1 (configuration not stated) | -2.315
CCN1CCCC12CCN(C(=O)c1ccsc1)CC2.O=C(O)C(F)(F)F | -19.39
O=S(=O)(NCC1CCN(CCN2CCOCC2)C1)c1ccccc1F (configuration not stated) | 14.41
CNc1cc(C(=O)N2CCC3(CC2)Nc2ccccc2NC3=O)ccn1 | 27.99

Compound | Percent Effect [%]
CCCNC(=O)CN1CCOC(CC)C1 (configuration not stated) | -15.19
CCC(NC(=O)C1CCN(S(C)(=O)=O)CC1)c1ccc(OC)c(OC)c1 (configuration not stated) | -10.24
NC(=O)c1ccccc1-n1cc(-c2cccc(C(=O)O)c2)cn1 | 8.053
COCC1(C(=O)N2CCC(c3nccn3CC3CC3)CC2)CCC1 | 2.579
Clc1ccc(N2CCN(CCCN3CCCCC3)CC2)nc1 | -9.016
CCOC(=O)CN1CC(c2nc(-c3ccsc3)no2)C1.O=C(O)C(=O)O | -3.591
Cc1ccc(C(=O)N(C)C)cc1NC(=O)COCC1CC1 | -15.5
CCOC(=O)c1nnc2ccccc2c1N1CCOC(C)(C)C1 | 7.014
O=C(NCCc1nnc2n1CCC2)N1CCC2(CCCCC2)C1 | -5.882
CNS(=O)(=O)c1ccc(CN2CCCN(CC(C)C)CC2)cc1 | 8.265
COCc1cccc(CNC(=O)c2c(C)noc2C(C)C)c1 | 76.98
O=C1COC2(CCN(C(=O)c3cnccn3)CC2)CN1CC1CC1 | -3.882
Cc1noc(C)c1CN1CCOC2(CCCN(c3ccccn3)C2)C1 (configuration not stated) | -3.1
Cc1nccn1-c1ccc(CN2CC3C[C@@H](O)CN3C[C@@H]2C)cc1 (some centres not stated) | 108
CNS(=O)(=O)CCn1cc(-c2cc3c(cc2OC)CCC3)nn1 | -24.83
CN(C)Cc1cc(C2CCN(C(=O)C3CCCNC3)CC2)nn1C.Cl (configuration not stated) | 84.37
Cc1ccc(O)c(CNC2CCc3nc(C)nn3C2)n1 (configuration not stated) | 92.84
CCN(Cc1nc2c(cnn2C)c(=O)[nH]1)c1ccc(OC)c(OC)c1 | 11.95
Cl.O=C(c1cccc(F)c1)N1CCCC1c1ncc2c(n1)CCNC2 (configuration not stated) | 105.4
c1ccc(-c2cccc(-c3ccn(CCN4CCCCC4)n3)c2)nc1 | 2.819
CSc1nccn1-c1cccc(C(=O)NCc2nnc(C)n2C)c1 | 4.938
CCn1cc(CNc2ccc(F)c(N3CCCS3(=O)=O)c2)cn1 | -13
Cc1ccc(NC2CCN(C(=O)c3cccn3C)CC2)nn1 | 4.199
O=c1[nH]c(-c2ccncc2)ncc1-c1ccnc(NC2CC2)n1 | 114.3

Compound | Percent Effect [%]
Cc1ccc(N2CCC(NC(C)c3ccc(C)o3)CC2)nc1 (configuration not stated) | 5.031
O=C(O)C(F)(F)F.O=C1CC2(CCCCN2C(=O)c2ccncc2)CN1CC1CC1 (configuration not stated) | 106.2
CCc1ccc(CN(CC)Cc2ccc(S(=O)(=O)NC)cc2)cc1 | -10.93
CCNC(=O)N(Cc1ccoc1)C1CCCCC1 | -0.3193
O=C(CCc1ccccc1F)N1CCC(Nc2cccnn2)CC1 | 101.4
CCc1noc(CN2CCN(C(=O)c3ccccn3)CC2)n1 | -5.851
Cc1nn(C)c(C)c1CN1CCCC1c1nccc(CN(C)C)n1 (configuration not stated) | 96.16
Cc1cccc(C(C(=O)NCc2nc(-c3ncccn3)no2)N(C)C)c1 (configuration not stated) | -6.766
CC(=O)N1CCN(C(=O)CNc2cccc(OC(F)F)c2C)CC1 | -4.859
CN(Cc1ncnn1C)C(=O)CCCn1ccc2cc(Cl)ccc21 | 8.375
O=C(NCC(O)Cc1ccccc1)c1ccc2[nH]c(=O)[nH]c2c1 (configuration not stated) | 124
O=C(NCC1(CO)CC1)c1ccccc1F | -18.48
CCc1ccc(C(NCC(N)=O)C(C)(C)C)o1 (configuration not stated) | -15.62
O=c1[nH]nc(CNc2ncc(Cl)cn2)[nH]1 | -6.867
N#Cc1cccc(CN2C[C@H](OCC3CCOCC3)[C@H]3COC[C@H]32)c1.O=C(O)C(F)(F)F | -3.694
Cc1oc(C)c(C(=O)NCc2cccnc2N(C)C)c1C | -9.408
CN(CCCOc1ccccc1)Cc1nccn1C | -7.331
CC1N(C)C(=O)COC12CCN(C(=O)Cc1ccsc1)CC2 (configuration not stated) | 1.71
Cc1ccc(N2CCC(C(=O)O)(n3ccc(C(C)C)n3)CC2)nn1 | -12.67
CC1=N[C@@]2(CC[C@@H]3CN(Cc4ccccc4F)C[C@@H]32)C(=O)N1CC1CC1.O=C(O)C(F)(F)F | -0.009519
Cc1ccc(NC2CCN(C(=O)CN(C)C3CC3)CC2)nn1 | -0.8726
Cc1nccn1CCCNC(=O)C1CCCCN1Cc1ccncc1 (configuration not stated) | -5.862
O=C(NC(Cc1ccsc1)c1nccs1)C1CCOCC1 (configuration not stated) | -7.907
c1cnn(CC2CN(c3ncnc4sccc34)CCO2)c1 (configuration not stated) | -13.3

Compound | Percent Effect [%]
CC(=O)Nn1ccc2c(nnc3c(-c4ccc(F)cc4)cnn32)c1=O | 91.05
Cc1cc(C)cc(N2CCN(C(=O)C3CN(C)C(=O)N3)CC2=O)c1 (configuration not stated) | 83.41
CC[C@@H](C)[C@@H](N)C(=O)Nc1cccc(-c2cnc(N(C)CCO)nc2)c1 | 118.1
Cc1nn(C)c2c(N3CCN(C(=O)NC4CCCCC4)CC3)ncnc12 | 8.343
O[C@@H]1C[C@@H](c2nc(-c3cccnc3)no2)N(C2CCOCC2)C1 | 9.041
Cl.Cl.Cn1cc(C(=O)NCc2cncc3c2CCN(c2ccccn2)C3)cn1 | 91.67
CN(C(=O)c1ccc(NC(=O)c2cc[nH]n2)cc1)C1CCCCC1 | -4.101
O=C1N[C@H]2OCCC[C@H]2[C@H](c2ccc(C(=O)O)cc2)N1 | 126.1
CC(c1nnc(-c2cccs2)o1)N1CCn2c(nnc2C2CC2)C1 (configuration not stated) | -4.966
O=C(NCCC1=CCCCC1)c1ccc(-n2cccc2)nc1 | 122.4
CCC1CN(Cc2c(O)ccc3oc4c(c23)CCCC4)CCO1 (configuration not stated) | -8.053
Cn1ncc(NC(=O)Cn2ccc(-c3cccc(F)c3)n2)n1 | -3.857
Cc1nc(C)n(CC2CCCN2CCCOc2ccc(F)cc2)n1 (configuration not stated) | 2.053
c1cnnc(N2CCCC(NCc3ccc(-n4cncn4)cc3)C2)c1 (configuration not stated) | -12.46
COC(=O)Cn1nc(-c2ccccc2F)ccc1=O | 121.8
CC(C)CC(NC(=O)CN(C)c1cnccn1)c1cccs1 (configuration not stated) | 9.121
Cn1cc(C(=O)N2CCCC(Cc3cnccn3)C2)cn1 (configuration not stated) | 110.5
CCN(C)C(=O)c1cccc(C(=O)N(C)Cc2cccc(O)c2)c1 | 101.4
Cc1ccccc1N1CC(C)N(C(=O)CCn2cccn2)CC1=O (configuration not stated) | 17.53
Cc1nccc([C@@H]2C[C@@H]3CCN(S(C)(=O)=O)C[C@H]3O2)n1 | -4.62
O=C(CC1CSc2nccc(=O)n21)NCc1cc(-c2ccco2)on1 (configuration not stated) | -4.448
Cn1cccc1C(=O)N1CCC2(CC1)CC(N1CCOCC1)C2.O=C(O)C(F)(F)F | 103.3
CCN1C(=O)CCCC12CCCN(C(=O)c1ccsc1)C2 (configuration not stated) | 0.7078
CCCn1nc2c(cc1=O)CN(Cc1cc(C)no1)CC2 | 7.336

Compound | Percent Effect [%]
O=C(Cn1[nH]c2ccccc2c1=O)N1CCCC(CC2CC2)(C(=O)O)C1 (configuration not stated) | -7.331
N#Cc1ccc(C(=O)N2CCOC[C@H](Oc3cnccn3)C2)cc1 | -4.484
O=C(NC[C@H]1OC[C@@H](NC2CCC(F)(F)CC2)[C@@H]1O)Nc1ccccc1 | -10.14
CN(C)C(=O)N1C[C@@H]2CC[C@H](C1)N(Cc1nnc(-c3ccccc3)o1)C2 | 137.1
Cc1ccc(-c2ccsc2C(=O)NC2CCS(=O)(=O)C2)cc1 (configuration not stated) | -8.809
CC(C)N(Cc1cnn(C)c1)C(=O)c1ccnc(N(C)C)c1 | 14.77
Cn1cc(C2CC(=O)NC23CCN(Cc2ccncc2)CC3)cn1.O=C(O)C(F)(F)F.O=C(O)C(F)(F)F (configuration not stated) | 100.3
COc1nc2ccccc2cc1CN1CCCC(CNC(C)=O)C1 (configuration not stated) | 6.31
Cc1cc(C)n(C2CCCN(C(=O)c3c(C)noc3C)C2)n1 (configuration not stated) | -7.23
O=C1CN(Cc2cnc3c(-c4ccccc4)cnn3c2)CCCN1 | -7.334
Cc1csc(N2CCN(Cc3ccn(C)c(=O)c3)CC2)n1 | 7.447
Cc1[nH]c2c(F)cccc2c1CC(=O)N1CCCC(N)CC1 (configuration not stated) | -2.417
CN1CC[C@]2(CN(S(C)(=O)=O)C[C@H]2c2ccccc2)C1=O | 102.2
CCc1noc(CCCC(=O)N2CCCC(c3ccn[nH]3)C2)n1 (configuration not stated) | -18.93
O=C(c1cc[nH]n1)N1CCC(Nc2cccnn2)CC1 | 4.355
N#Cc1ccc(C(=O)N(C2CC2)C2CC(=O)NC2=O)cc1 (configuration not stated) | -1.854
O=C(NCCO)c1ccn(-c2ccc3ccccn23)n1 | -13.14
CNC(=O)[C@@]12CCCN(c3ncccn3)[C@@H]1CN(C(=O)NC(C)C)C2 | -11.1
CC(C)Cn1cncc1CNC1CCCNC1 (configuration not stated) | 2.5
COCCN1CCC(CN(CC2CCCO2)C(=O)Cn2cccn2)CC1 (configuration not stated) | 105.2
COCCNC(=O)[C@H]1C[C@@H]2CCN(c3ccccc3)C[C@H]2O1.O=C(O)C(F)(F)F | 88.58
